“And” between values parts separate entries of the source, which are not always exact repeats. Identical values can stand only once. The campaign covered roughly 50,000 compounds. About 800 (1.6%) showed an effect of 50% or more. What follows is part of a selection rich in strong results, with near analogues and random picks from the rest.

The assay deals with Bcl-2-like protein 10 (Homo sapiens) (UniProt Q9HD36). Put plainly: Phenotype converters, Bcl-B/TR3 peptide binding displacement, primary biochemical FP (AID 1240).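 Further: 0% = Bcl-B with tracer peptide and DMSO and 100% = tracer peptide lacking Bcl-B.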 The conditions noted are these: GST-Bcl-B / FITC-TR3 peptide fluorescence polarization; stronger effect = higher value; compound at 3.75 mg/L.
Sequence of Bcl-2-like protein 10 (Homo sapiens) (Q9HD36 whole entry, looked up): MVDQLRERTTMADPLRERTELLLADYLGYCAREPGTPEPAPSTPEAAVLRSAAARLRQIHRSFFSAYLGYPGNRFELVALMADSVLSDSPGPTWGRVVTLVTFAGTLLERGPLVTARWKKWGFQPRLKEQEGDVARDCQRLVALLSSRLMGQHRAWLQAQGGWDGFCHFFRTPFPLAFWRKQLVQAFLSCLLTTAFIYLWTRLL
As to `Oc1c(Cl)cc(Br)cc1/C=N/Nc1nc(N2CCOCC2)nc(N2CCOCC2)n1`, the displacement was 9.3%.
Turning to `COc1ccc2[nH]c3c(c2c1)CCn1c-3nc2scc(-c3ccccc3)c2c1=O`, the displacement is 0.2%.
For the compound `CCOc1cc(C=C2C(=O)NC(=O)NC2=O)ccc1OCc1ccccc1`, the displacement is 33.7%.
Consider `COc1ccc(/C=c2\sc3nnc(-c4ccccc4)n3c2=O)c(OC)c1`, for which the displacement was 28%.
To `CC1=C(C(=O)OC2CCCCC2)C(c2ccc(N(C)C)cc2)NC(=O)N1` (stereo not given) belongs 99.1%.
On to `Cc1ccc(/C=C(\C#N)c2nc(-c3ccc(C)c(C)c3)cs2)o1`, for which the displacement was determined as -25.1%.
Consider `CN1C(=O)NC(=O)/C(=C\c2ccc(Cl)cc2Cl)C1=O`, for which the displacement was 3.8%.
As for `CCOC(=O)C1=C(C)N=c2s/c(=C/c3ccc(Cl)cc3)c(=O)n2C1c1ccccc1` (stereo not given), the displacement amounted to 90.8%.
For `O=C(NC1CCS(=O)(=O)C1)/C(=C\c1ccc(Br)cc1)NC(=O)c1ccccc1` (stereo not given), the displacement turned out to be 1.9%.
`Cc1ccccc1-n1c(C)cc(/C=N/NC(=O)CN2CCOCC2)c1C`: the displacement is -22.2%.
`O=C(N/N=C/c1ccc(Br)c([N+](=O)[O-])c1)c1cccs1`: the displacement came to 113%.
On to `CCOC(=O)C1=C(C)N=c2s/c(=C\c3ccc(OC)cc3)c(=O)n2C1c1ccc(OC)cc1` (stereo not given), for which the displacement is -5.7%.
`Cc1ccc(N2C(=O)NC(=O)/C(=C\c3ccc(N4CCCCC4)o3)C2=O)cc1`: the displacement came to -139%.
On to `Cc1ccccc1C(=O)N1CCN(c2nc3ccc([N+](=O)[O-])cc3s2)CC1`, for which the displacement came out at 161%.
For the compound `COc1cc(OC)cc(C(=O)O/N=C(\c2ccncc2)c2ccc([N+](=O)[O-])cc2)c1`, the displacement is 10.5%.
As for `O=C1/C(=C/c2cn(-c3ccccc3)nc2-c2ccco2)SC(=S)N1C1CCS(=O)(=O)C1` (stereo not given), the displacement is 11.2%.
On to `Cc1ccc(C(=O)Nc2cc(-c3cccc(C)c3)[nH]n2)cc1`, for which the displacement was determined as 6.2%.
To `O=c1[nH]c(/C=C/c2ccc(OCc3ccccc3)cc2)c([N+](=O)[O-])c(=O)[nH]1` belongs 114%; to `Cc1ccsc1/C=C(\C#N)c1nc(-c2cc3cc(Br)ccc3oc2=O)cs1`, -10.8%.
To `COc1cc(/C=C2\SC(=S)N(CC(C)C)C2=O)ccc1O` belongs 91.5%; to `O=C(Nc1cccnc1)c1cccc(C(=O)Nc2cccnc2)n1`, -7.2%.
As to `CCOC(=O)C1=C(c2ccccc2)N=c2s/c(=C\c3cccnc3)c(=O)n2C1c1cccc(OC)c1OC` (stereo not given), the displacement was 5.1%.
Regarding `O=C(/C=C/c1ccc(-c2ccccc2)o1)c1ccc(F)cc1`, the displacement was 54.3%.
As for `COc1cccc2cc(-c3nc(-c4ccccc4)cs3)c(=O)oc12`, the displacement stood at 7.8%.
With `O=C(Nc1ccc(S(=O)(=O)N2CCc3ccccc32)cc1)c1ccc(Cl)cc1`, the displacement was 0.8%.
To `C=CCOc1ccc(/C=C2/C(=O)NN(c3ccc(C)c(Cl)c3)C2=O)cc1OC` belongs 15.5%; to `CCC1=NN2C(=N)/C(=C/c3ccc(-c4ccc(C(=O)O)cc4)o3)C(=O)N=C2S1`, 44.1%; to `CC(=O)Nc1ccc(/C=C(/C#N)C(=O)NCc2ccco2)cc1`, 9.4%.
For `CCc1cc2c(=O)c(-c3nc4ccccc4[nH]3)coc2c(CN2CCOCC2)c1O`, the displacement was 8.5%.
As to `COC(=O)c1ccc(N/C=C\C(=O)c2ccc3c(c2)OCO3)cc1`, the displacement came out at 23.7%.
With `COc1cc(/C=C2/SC(NC(C)=O)=NC2=O)cc(OC)c1OC` the figure was 31.2%; with `CCOC(=O)C1=C(C)NC2=C(C(=O)CC(C)(C)C2)C1c1ccc(OC(F)F)cc1` (stereo not given), -0.2%; with `Cc1ccc(-n2nc3cc(C)c(NC(=O)c4ccco4)cc3n2)cc1`, 107%.
To `CCOc1ccccc1NC(=O)/C=C/c1ccc(Cl)cc1` belongs 11.4%.
In the case of `CCC(c1ccccc1)c1nnc(NC(=O)Nc2cccc(Cl)c2)s1` (stereo not given), the displacement was -0.8%.
As to `O=C(O)c1ccc(Cl)c(S(=O)(=O)N2CCCC2)c1`, the displacement was 5.8%.
Regarding `O=C1S/C(=C\c2ccc(-c3ccccc3[N+](=O)[O-])o2)C(=O)N1c1ccccc1`, the displacement stood at 47.7%.
Regarding `CCN(CC)c1ccc(NC(=O)c2ccc3ccccc3n2)cc1`, the displacement was 1.3%.
In the case of `O=C(CN(c1ccc(Br)cc1)S(=O)(=O)c1ccccc1)NC1CC2CCC1C2` (stereo not given), the displacement is -0.2%.
On to `O=C1NC(=O)N(c2ccccc2)C(=O)/C1=C\c1ccc(-c2cccc([N+](=O)[O-])c2)o1`, for which the displacement is 39.3%.
For the compound `Cc1ccc(/C=C/C(=O)Nc2cccc3ccccc23)o1`, the displacement turned out to be -7.3%.
With `COc1ccc(C(=O)N2CCN(Cc3ccccc3C)CC2)cc1OC`, the displacement was -1%.
For `COc1ccc(-c2nn(-c3ccccc3)cc2/C=c2\sc3nc(-c4ccc(C)cc4)nn3c2=O)cc1`, the displacement was 8.3%.
On to `CCN(CC)c1ccc(/C=C(\C#N)c2nn(CCO)c(N)c2C#N)cc1`, for which the displacement worked out at 68.2%.
`O=C(O)CCN1C(=O)/C(=C\c2ccc3c(c2)OCO3)SC1=S`: the displacement is -2.7%.
To `CCCc1c(C)nc2c(Cl)cccc2c1SCC(=O)O` belongs -1.7%; to `Nc1nc2nc(C(F)(F)C(F)(F)C(F)(F)C(F)(F)F)cc(=O)n2[nH]1`, -1.7%; to `C(=C(\c1ccccc1)c1nc2ccccc2[nH]1)/c1ccco1`, 2.2%.
Consider `N#CC(C#N)=Cc1ccc(-c2ccc(Cl)c(C(=O)O)c2)o1`, for which the displacement was found to be 0.6%.
For `Cc1oc2c(CN3CCCC3)c(O)ccc2c(=O)c1-c1nc2ccccc2s1`, the displacement was 12.7%.
Regarding `O=C(c1ccccc1)N1CCN(C2CC(=O)N(CCc3ccccc3)C2=O)CC1` (stereo not given), the displacement is 3.9%.
To `Cc1cc(=O)[nH]c(SCc2cccc(Oc3ccccc3)c2)n1` belongs -8% and 5.2%.
To `Cc1ccc(-c2nnc3s/c(=C\c4ccccc4Cl)c(=O)n23)cc1` belongs 30.3%; to `Cc1cccc(C(=O)NNC2=CC(=O)CC(C)(C)C2)c1O`, 37.5%; to `CCOc1ccc(C=Nc2ccc3c(c2)nc(C)n3C)cc1`, 6.5%.
To `COC(=O)c1ccc(-c2ccc(/C=C3/SC(=S)N(c4ccccc4)C3=O)o2)cc1` belongs 12.6%.
Turning to `CCN(CC)c1ccc(N2C(=O)/C(=C/C=C/c3ccccc3)SC2=S)cc1`, the displacement was -4.2%.
In the case of `COc1ccc(C2NC(=O)NC(C)=C2C(=O)Nc2cccc(Cl)c2)cc1` (stereo not given), the displacement is 11.4%.
On to `O=C(Nc1cccnc1)c1ccc(-c2ccc(Br)cc2)o1`, for which the displacement is -5.1%.
As to `N/C(Cc1cccc2ccccc12)=N\OC(=O)c1cccs1`, the displacement amounted to 98.4%.
Regarding `O=C1S/C(=C\c2ccc(Br)cc2)C(=O)N1c1ccc(Cl)cc1`, the displacement is -3.3%.
Consider `O=C1/C(=C/c2ccc(-c3ccccc3[N+](=O)[O-])o2)SC(=S)N1c1cccc(Cl)c1`, for which the displacement was 73.5%.
In the case of `O=C1c2cccc([N+](=O)[O-])c2C(=O)N1c1ccncc1`, the displacement came to -2.3%.
For the compound `CC1CCCN(Cc2c(O)ccc3cc(-c4nc5ccccc5[nH]4)c(=O)oc23)C1` (stereo not given), the displacement was determined as 106%.
To `C=CCN1C(=O)/C(=C\c2cn(CCOc3cccc(OC)c3)c3ccccc23)SC1=S` belongs 91.7%; to `Cc1cccc(-n2c(CCN3C(=O)c4ccccc4C3=O)nc3ccccc3c2=O)n1`, -0.9%.
To `CCOP(=O)(OCC)C(OC(N)=O)c1ccc([N+](=O)[O-])cc1` (stereo not given) belongs -9.1%.
As for `C=CCN1C(=O)C(Cc2ccccc2)S/C1=N/N=C/c1ccccc1` (stereo not given), the displacement stood at 3%.
In the case of `Cc1c(-c2ccc(Cl)cc2)nc2ccccc2c1C(=O)Nc1ccc(F)cc1F`, the displacement amounted to -9.1%.
To `CN(c1ccccc1C(=O)O)C1SC(=O)N(c2ccccc2)C1=O` (stereo not given) belongs 138%; to `CCOC(=O)COc1ccc2cc(-c3nc4ccccc4[nH]3)c(=O)oc2c1`, 7.3%; to `CCC1=NN2C(=N)/C(=C/c3ccc(-c4ccc(C)c(Cl)c4)o3)C(=O)N=C2S1`, 3.9%.
In the case of `N#C/C(=C\c1ccc(-c2cccc(C(F)(F)F)c2)o1)c1ccc(Cl)cc1`, the displacement was found to be -15.3%.
For the compound `O=c1nc(/C=C/c2cc3c(cc2[N+](=O)[O-])OCO3)cc(C(F)(F)F)[nH]1`, the displacement was determined as 30.4%.
As for `CN(C)c1ccc(-c2nc3cc(NC(=O)c4cccc(Br)c4)ccc3o2)cc1`, the displacement was 62.5%.
As to `CCOC(=O)c1c(NC(=O)c2cc(OCC)c(OCC)c(OCC)c2)sc(C)c1C`, the displacement amounted to -6.2%.
Consider `O=C1/C(=C/c2ccc(-c3cccc([N+](=O)[O-])c3)o2)SC(=S)N1Cc1ccco1`, for which the displacement is 9.9%.
With `CC(C)(C)c1ccc(C2/C(=C(\O)c3ccc(F)cc3)C(=O)C(=O)N2c2nncs2)cc1` (stereo not given), the displacement came out at 11.3%.
Take `CC(C)COc1ccc(C(=O)Nc2ccc(-c3nc4ncccc4o3)cc2)cc1`: the displacement was found to be 50.1%.
With `CC(=O)N(c1ccccc1)c1c(F)c(F)c(F)c(F)c1F` the figure was -8.8%.
Take `N#C/C(=C/C=C/c1ccco1)C(=O)Nc1cccc(Br)c1`: the displacement stood at 59.3%.
As for `COc1ccc(C(=O)Nc2cccc(NC(=O)c3ccc(F)cc3)c2)cc1Br`, the displacement is 2.2%.
Take `O=C(COc1ccccc1F)Nc1nc(-c2cccs2)c(NC(=O)c2ccccc2)s1`: the displacement amounted to 14.6%.
Regarding `COCCOC(=O)c1c(C)oc2ccc(OCc3c(F)c(F)c(F)c(F)c3F)cc12`, the displacement turned out to be 10.8%.
With `Cc1ccc(N2C(=O)NC(=O)/C(=C\c3ccc(N(C)C)c(Br)c3)C2=O)cc1`, the displacement is 10.1%.
On to `Cc1ccc(-c2nn(-c3ccccc3)cc2/C=C(\C#N)C(N)=O)o1`, for which the displacement was 61.7%.
As to `CCOc1ccc(/C=C2\C(=O)NC(C)=C2C(=O)OC)cc1`, the displacement was 10.8%.
With `C=CCOc1ccc(/C=C2\C(=O)NC(=O)N(c3ccc(Cl)cc3)C2=O)cc1OCC`, the displacement was -4%.
Consider `COc1ccc(NC(=O)c2ccccc2NC(=O)c2ccc(C)cc2)cc1`, for which the displacement is -10.2%.
Consider `Cc1cccc(OCCn2cc(/C=C3/SC(=S)N(C)C3=O)c3ccccc32)c1`, for which the displacement is 15.1%.
In the case of `Cc1csc(Nc2ccccc2)[n+]1CCO`, the displacement is 4.4%.
Take `O=C(/C=C/c1ccc(-c2cccc(Br)c2)o1)c1ccco1`: the displacement worked out at 11.8%.
Consider `COc1ccc(C2=C/C(=C\c3ccc(OC)c([N+](=O)[O-])c3)C(=O)O2)cc1`, for which the displacement worked out at 2.7%.
To `Cn1c(=O)cc2c3c(c(N)ccc31)C(=O)c1ccccc1-2` belongs 139%; to `Cc1cccc(C=Nc2ccc(O)cc2)c1`, -8.4%; to `O=C(O)CCC(=O)Nc1ccc(F)cc1`, -7.3%.
As for `CC(=O)n1cc(/C=C2\N=C(c3cccs3)OC2=O)c(-c2ccccc2)n1`, the displacement was -0.1%.
To `Cn1c(=O)cc2c3c(c(Nc4cccc(Cl)c4)ccc31)C(=O)c1ccccc1-2` belongs 15.7%.
`O=C(Nc1ccc(-c2nc3cc(Cl)cc(Cl)c3o2)cc1)c1cccc([N+](=O)[O-])c1`: the displacement came out at 62.7%.
In the case of `O=C1C(Cl)=C(Nc2ccccc2)C(=O)N1c1ccc(Br)cc1`, the displacement is 6.4%.
To `COc1ccc(-c2ccc(/C=C3/C(=O)NC(=O)N(c4ccccc4)C3=O)o2)c([N+](=O)[O-])c1` belongs 78.3%; to `CCN1C(=O)c2cccc3c(NC(=O)c4ccc(S(=O)(=O)N5CCOCC5)cc4)ccc1c23`, 8.7%.
Take `O=c1/c(=C/c2ccccc2OCc2ccccc2F)sc2nc3ccccc3n12`: the displacement came to 12.4%.
For `COc1ccc(OC)c(/C=C(/C#N)C(=O)Nc2cccc(Br)c2)c1`, the displacement was 100%.
To `CC1CCc2c(sc(NC(=O)/C=C/c3ccccc3)c2C(N)=O)C1` (stereo not given) belongs 10.5%; to `O=C(Nc1ccc(-c2nc3ccccc3[nH]2)cc1)c1cccs1`, -7.9%; to `Cc1cc(N2C(=O)NC(=O)/C(=C\c3ccco3)C2=O)ccc1Br`, 74%.
As to `COc1ccc(N(Cc2ccc(C(=O)NC3CCCC3)cc2)S(=O)(=O)c2ccccc2)cc1`, the displacement was -14.5%.
Turning to `CCOC(=O)C(CCOCCOc1c(C)cc(Cl)cc1C)C(=O)OCC`, the displacement was -9.7%.
Consider `CCOc1cccc(-c2cc(C(=O)N3CCc4ccccc43)c3ccccc3n2)c1`, for which the displacement was determined as 110%.

These data come from PubChem BioAssay AID1240 (Sanford-Burnham Center for Chemical Genomics, 2008).
